Among the data in PubChem BioAssay are growth inhibition, inhibition and outcome values, retold here.

Assay [1] can be described thus: antimalarial activity against Dd2 strain (AID 2302;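 active = growth inhibition above 50% at the single 2 µM test dose, taken to imply half-maximal potency below 2 µM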;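 also: 0% = DMSO untreated growth and 100% = chloroquine plus artemisinin killed control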). The conditions noted are these: P. falciparum Dd2 in RBCs, LDH growth readout, 72 h; at 2 µM; hits give high values.
Assay [2] is described as follows: human hepatoma cell viability loss – ATP luminescence, cytotoxicity control for P. falciparum antimalarial project, primary screen (AID 2303;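 active = inhibition above 50%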;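 also: 0% = DMSO wells and 100% = digitonin-killed cells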). To be noted: HepG2 viability, 24-48 h, at 10 µM, hits give high values.
Assay [3] concerns the target L-lactate dehydrogenase (Plasmodium falciparum (isolate CDC / Honduras)) (UniProt Q27743). In words: PfLDH activity inhibition – cell lysate, 3D7 strain, counter-screen for P. falciparum growth inhibition project (AID 2304).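 Also: 0% = vehicle and 100% = reference inhibitor.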 To be noted: P. falciparum 3D7 crude extract, LDH APAD/NBT absorbance; at 2 µM; hits give high values. (In general: The purpose of a counterscreen is to sort out artefacts and off-target activity.)

The nature of assay [4]: inhibition of 3D7 malaria parasite growth – strain 3D7 (AID 2306).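 Also: 0% = DMSO wells and 100% = chloroquine plus artemisinin control wells.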 The conditions noted are these: P. falciparum 3D7 erythrocytic growth, LDH absorbance, 72 h; at 2 µM; hits give high values.
Assay [5] addresses Calcium-dependent protein kinase 1 (Plasmodium falciparum (isolate 3D7)) (UniProt P62344). In words: PfCDPK1 kinase inhibitors, biochemical, TCAMS library (AID 1159585; cut-off not given, nearly all actives have IC50 up to about 0.98 µM;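 also: inhibitors leave more ATP so luminescence rises with inhibition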). To be noted: recombinant PfCDPK1, Kinase-Glo ATP depletion luminescence. In general terms: Kinase-Glo measures the ATP left after a reaction by luminescence.
Assay [6] has as its target Plasmodium falciparum protein kinase 6 (PK6, PF3D7_1337100) (UniProt Q8IDW1). In words: PfPK6 kinase inhibitors, biochemical, TCAMS library (AID 1159586). To be noted: recombinant PfPK6, Kinase-Glo ATP depletion luminescence.
Assay [7] has as its target Protein kinase 7 (PK7), Plasmodium falciparum 3D7 (PF3D7_0213400) (UniProt Q7YTF7). The assay is described as follows: inhibition of Plasmodium PK7 catalytic activity – biochemical, TCAMS antimalarial set, Kinase-Glo luminescence (AID 1159587). To be noted: recombinant PfPK7, Kinase-Glo ATP depletion luminescence.
The target of assay [8] is Calcium-dependent protein kinase 4 (Plasmodium falciparum (isolate 3D7)) (UniProt Q8IBS5). In words: PfCDPK4 kinase inhibitors, biochemical, TCAMS library (AID 1159588; cut-off not given, nearly all actives have IC50 up to about 0.91 µM). To be noted: recombinant PfCDPK4, Kinase-Glo ATP depletion luminescence.

Unmarked numbers belong to inactive results. For some assays here: Potency and affinity values are given separately. Calls of active or inactive are those of the source. Unless noted, no rule for the calls is given here.

Chain of Calcium-dependent protein kinase 1 (Plasmodium falciparum (isolate 3D7)) (P62344 whole entry, looked up): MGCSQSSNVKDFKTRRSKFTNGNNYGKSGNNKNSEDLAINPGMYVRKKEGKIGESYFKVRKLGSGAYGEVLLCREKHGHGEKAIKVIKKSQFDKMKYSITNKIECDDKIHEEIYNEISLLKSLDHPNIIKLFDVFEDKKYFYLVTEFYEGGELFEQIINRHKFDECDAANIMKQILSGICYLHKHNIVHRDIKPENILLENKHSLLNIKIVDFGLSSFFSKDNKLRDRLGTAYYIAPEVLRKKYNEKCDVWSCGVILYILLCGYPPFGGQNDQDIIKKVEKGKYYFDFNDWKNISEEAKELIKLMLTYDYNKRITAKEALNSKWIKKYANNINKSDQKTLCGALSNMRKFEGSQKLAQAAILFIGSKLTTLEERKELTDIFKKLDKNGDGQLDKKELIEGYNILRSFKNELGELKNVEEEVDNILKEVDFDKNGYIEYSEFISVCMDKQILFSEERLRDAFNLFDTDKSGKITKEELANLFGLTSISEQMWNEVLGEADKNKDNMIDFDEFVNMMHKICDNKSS
Chain of Calcium-dependent protein kinase 4 (Plasmodium falciparum (isolate 3D7)) (Q8IBS5 whole entry, looked up): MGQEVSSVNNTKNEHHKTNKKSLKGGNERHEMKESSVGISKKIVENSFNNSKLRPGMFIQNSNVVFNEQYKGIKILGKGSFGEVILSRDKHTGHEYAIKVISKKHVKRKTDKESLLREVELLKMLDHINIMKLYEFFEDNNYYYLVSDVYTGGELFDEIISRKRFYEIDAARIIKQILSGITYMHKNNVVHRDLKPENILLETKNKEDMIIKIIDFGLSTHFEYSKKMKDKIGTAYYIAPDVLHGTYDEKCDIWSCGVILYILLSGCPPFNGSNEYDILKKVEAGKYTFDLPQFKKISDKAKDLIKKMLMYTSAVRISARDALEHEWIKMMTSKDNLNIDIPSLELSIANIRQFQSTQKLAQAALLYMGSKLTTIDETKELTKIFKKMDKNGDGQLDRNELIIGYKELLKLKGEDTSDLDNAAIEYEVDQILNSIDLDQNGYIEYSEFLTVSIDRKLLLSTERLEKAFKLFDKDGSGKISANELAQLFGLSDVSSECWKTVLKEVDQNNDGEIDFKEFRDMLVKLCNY
Chain of L-lactate dehydrogenase (Plasmodium falciparum (isolate CDC / Honduras)) (Q27743 whole entry, looked up): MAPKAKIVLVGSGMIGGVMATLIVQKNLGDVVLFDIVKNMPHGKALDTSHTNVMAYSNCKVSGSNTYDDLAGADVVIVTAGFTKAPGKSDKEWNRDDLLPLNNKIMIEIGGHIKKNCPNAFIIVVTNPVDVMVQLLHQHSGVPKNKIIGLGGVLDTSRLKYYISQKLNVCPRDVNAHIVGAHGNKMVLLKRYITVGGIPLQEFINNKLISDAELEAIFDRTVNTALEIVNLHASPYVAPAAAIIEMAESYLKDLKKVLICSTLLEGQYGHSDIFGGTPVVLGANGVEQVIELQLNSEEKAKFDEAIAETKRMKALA
Chain of Plasmodium falciparum protein kinase 6 (PK6, PF3D7_1337100) (Q8IDW1 1-305): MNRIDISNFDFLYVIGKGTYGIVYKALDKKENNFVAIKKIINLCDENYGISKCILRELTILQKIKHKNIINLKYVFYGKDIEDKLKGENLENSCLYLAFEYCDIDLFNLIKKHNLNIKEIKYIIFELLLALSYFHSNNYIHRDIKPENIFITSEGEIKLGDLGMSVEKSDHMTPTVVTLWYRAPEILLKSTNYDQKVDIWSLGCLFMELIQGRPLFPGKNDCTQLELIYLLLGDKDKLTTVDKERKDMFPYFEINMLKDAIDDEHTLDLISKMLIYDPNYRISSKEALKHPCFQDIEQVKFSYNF
Chain of Protein kinase 7 (PK7), Plasmodium falciparum 3D7 (PF3D7_0213400) (Q7YTF7 1-343): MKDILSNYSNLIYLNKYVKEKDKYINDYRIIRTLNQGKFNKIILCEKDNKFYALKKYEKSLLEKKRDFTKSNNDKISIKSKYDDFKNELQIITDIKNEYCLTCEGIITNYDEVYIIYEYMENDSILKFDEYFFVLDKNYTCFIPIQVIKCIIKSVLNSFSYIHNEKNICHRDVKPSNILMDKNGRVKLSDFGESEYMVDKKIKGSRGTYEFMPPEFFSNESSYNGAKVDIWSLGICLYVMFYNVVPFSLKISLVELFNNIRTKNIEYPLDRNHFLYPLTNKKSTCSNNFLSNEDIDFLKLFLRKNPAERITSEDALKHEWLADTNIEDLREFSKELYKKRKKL

As usually defined, the inhibition is the change of the read-out against control, counted positive when it falls. As for `O=C(CCCCCNC(=O)c1ccc(O)c(-c2ccc(Cl)c(Cl)c2)c1)NC1CCCc2ccccc21` (configuration not stated), the growth inhibition in assay [1] is 13%; in assay [4], 97% (active). The inhibition is -7% in assay [2] and -6% in assay [3]. The result in assay [5], in assay [6], in assay [7] and in assay [8] was inactive.
As to `CC(=O)c1ccccc1OCCSc1nnc(Cc2cccs2)n1C1CCCCC1`, the growth inhibition in assay [1] is 1%; in assay [4], 87% (active). The inhibition was 19% in assay [2] and -5% in assay [3]. In addition, the outcome in assay [5], in assay [6], in assay [7] and in assay [8] was inactive.
Regarding `CC(Cc1ccc(OCC(=O)NCC2CCN(CCc3cccc(Cl)c3)CC2)cc1)NCCc1cccc(Cl)c1` (configuration not stated), the growth inhibition in assay [1] was 85% (active); in assay [4], 96% (active). The values for the inhibition in assay [2] and in assay [3] were 100% (active) and -8%, respectively. Also, the result in assay [5], in assay [6], in assay [7] and in assay [8] was inactive.
On to `Cc1ccc(NC(=O)c2ccc(CN3CCCN(CCC(C)C)CC3)cc2)cc1C`, for which the values for the growth inhibition in assay [1] and in assay [4] were 17% and 92% (active), respectively. Besides, the results for the inhibition in assay [2] and in assay [3] were 25% and 3%, respectively. Moreover, the outcome in assay [5], in assay [6], in assay [7] and in assay [8] was inactive.
Turning to `O=C(NC1CCN(Cc2ccccc2O)C1)c1cccc(C(F)(F)F)c1` (configuration not stated), the growth inhibition is 62% (active) in assay [1] and 98% (active) in assay [4]. In addition, the inhibition in assay [2] is -4%; in assay [3] it was 4%. For the same molecule, the result in assay [5], in assay [6], in assay [7] and in assay [8] was inactive.
Turning to `CC(C)(C)NC(=O)c1ccc(Oc2ccc(OC(F)(F)F)cc2)c(NC(=O)C(C)(C)C)c1`, the growth inhibition in assay [1] is 2%; in assay [4], 89% (active). Further, the inhibition was -11% in assay [2] and 3% in assay [3]. For the same molecule, the result in assay [5], in assay [6], in assay [7] and in assay [8] was inactive.
In the case of `CC(C)c1ccc(NC(=O)Nc2ccc(CCNCCCc3ccccc3)cc2)cc1`, the values for the growth inhibition in assay [1] and in assay [4] were 56% (active) and 101% (active), respectively. In addition, the inhibition in assay [2] is 22%; in assay [3], 1%. In addition, the result in assay [5], in assay [6], in assay [7] and in assay [8] was inactive.
As for `COc1ccc(CCCCN2C(=O)C(c3ccccc3)(c3ccccc3)N=C2N)cc1`, the growth inhibition in assay [1] was 95% (active); in assay [4], 97% (active). Further, the inhibition in assay [2] is 40%; in assay [3] it was -2%. The result in assay [5], in assay [6], in assay [7] and in assay [8] was inactive.
Turning to `COc1cccc(C2C(C(=O)Nc3ccccc3)=C(C)N=c3s/c(=C\c4ccc(O)cc4)c(=O)n32)c1` (configuration not stated), the growth inhibition in assay [1] and in assay [4] was 97% (active) in each case. Moreover, the figures for the inhibition in assay [2] and in assay [3] were 15% and 6%, respectively. Also, the outcome in assay [5], in assay [6], in assay [7] and in assay [8] was inactive.
As to `COc1ccc2c(c1C1CCN(CCCCNC(=O)c3ccc(NC(=O)c4ccc(Cl)cc4)cc3)CC1)CCCC2`, the results for the growth inhibition in assay [1] and in assay [4] were 99% (active) and 101% (active), respectively. Moreover, the figures for the inhibition in assay [2] and in assay [3] were 19% and -2%, respectively. Further, the outcome in assay [5], in assay [6], in assay [7] and in assay [8] was inactive.
As for `Cc1noc(C)c1CN1Cc2ccccc2OC2(CCN(Cc3c[nH]c4cnccc34)CC2)C1`, the results for the growth inhibition in assay [1] and in assay [4] were 12% and 89% (active), respectively. Besides, the inhibition in assay [2] was 19%; in assay [3], -2%. Further, the outcome in assay [5], in assay [6], in assay [7] and in assay [8] was inactive.
Consider `COc1ccc(-c2cc(C(=O)Nc3ccc4nc(-c5ccccc5)[nH]c4c3)[nH]n2)cc1`, for which the growth inhibition in assay [1] is 78% (active); in assay [4] it was 90% (active). For the same molecule, the inhibition in assay [2] is 77% (active); in assay [3] it was 3%. Further, the outcome in assay [5], in assay [6], in assay [7] and in assay [8] was inactive.
`CC(C)(C)c1ccccc1OC(=O)c1ccccc1`: the results for the growth inhibition in assay [1] and in assay [4] were 2% and 95% (active), respectively. The inhibition is -4% in assay [2] and 0% in assay [3]. Besides, the result in assay [5], in assay [6], in assay [7] and in assay [8] was inactive.
As for `NC(=NCCCCCCCCN=C(N)Nc1ccc(Cl)cc1)Nc1ccc(Cl)cc1`, the growth inhibition in assay [1] is 89% (active); in assay [4] it was 93% (active). Also, the inhibition is 10% in assay [2] and -5% in assay [3]. For the same molecule, the outcome in assay [5], in assay [6], in assay [7] and in assay [8] was inactive.
With `C=CCn1c(Sc2ccc(C#N)c([N+](=O)[O-])c2)nnc1-c1ccc(OC)cc1`, the growth inhibition in assay [1] was 74% (active); in assay [4], 96% (active). The inhibition in assay [2] was -5%; in assay [3] it was 0%. For the same molecule, the result in assay [5], in assay [6], in assay [7] and in assay [8] was inactive.
With `Cc1cccc(C)c1N1CCN(C2CCC(NC(=O)/C=C/c3ccccc3)CC2)CC1` (configuration not stated), the growth inhibition is 34% in assay [1] and 83% (active) in assay [4]. Besides, the inhibition is 38% in assay [2] and -2% in assay [3]. For the same molecule, the outcome in assay [5], in assay [6], in assay [7] and in assay [8] was inactive.
`O=C(Nc1ccccc1F)N(CCCn1ccnc1)Cc1csc(-c2ccc(CNCc3ccccc3)cc2)n1`: the growth inhibition in assay [1] is 26%; in assay [4], 93% (active). Also, the inhibition in assay [2] is 24%; in assay [3], 2%. The result in assay [5], in assay [6], in assay [7] and in assay [8] was inactive.
In the case of `CN1CCN(C(C(=O)NCc2cc(Cl)cc(Cl)c2)c2ccc(NC(=O)Nc3ccccc3)cc2)CC1` (configuration not stated), the growth inhibition in assay [1] was 43%; in assay [4], 98% (active). In addition, the inhibition is 23% in assay [2] and -5% in assay [3]. Further, the outcome in assay [5], in assay [6], in assay [7] and in assay [8] was inactive.
As for `O=C(Cn1c(CCc2cccc(F)c2F)nc(=O)c2ccccc21)N(Cc1ccc(-c2ccc(C(F)(F)F)cc2)cc1)C1CCN(C2=NCCS2)CC1`, the growth inhibition in assay [1] is 85% (active); in assay [4], 81% (active). Also, the results for the inhibition in assay [2] and in assay [3] were 62% (active) and 3%, respectively. Also, the result in assay [5], in assay [6], in assay [7] and in assay [8] was inactive.
